These results are taken from PubChem BioAssay (NCI).

Holding throughout (experiment): NCI-60 one-dose screen, 48 h (100 = growth as untreated, 0 = no growth, -100 = all killed)
Settings in all cases: 10 µM unless noted

Assay [1] deals with DU-145 prostate.
The test system of assay [2] is K-562 leukemia.
For assay [3], the system named is MALME-3M melanoma.
In assay [4] the test system is MDA-MB-231 breast.
Assay [5] has as its system RXF 393 renal.
In assay [6] the test system is SF-268 CNS.
Assay [7] deals with SF-295 CNS.
Assay [8] relates to SF-539 CNS.
Assay [9] relates to UACC-257 melanoma.
The subject of assay [10] is M14 melanoma.
The subject of assay [11] is HCT-15 colon.
Assay [12] has as its system HT29 colon.
In assay [13] the test system is SNB-75 CNS.
Assay [14] relates to SNB-19 CNS.
Assay [15] deals with U251 CNS.
In assay [16] the test system is PC-3 prostate.
Assay [17] concerns SK-MEL-5 melanoma.
Assay [18] relates to UACC-62 melanoma.
Assay [19] has as its system LOX IMVI melanoma.
Assay [20] has as its system SK-MEL-28 melanoma.

Molecules are shown by their SMILES. About 83,000 compounds went through this panel and 20% of them were active in at least one assay; those are over-represented in the sample as a whole.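 For each line, cells grew in 96-well plates with the test compound present at a single concentration for 48 hours.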 A number with no mark means an inactive call. Calls of active or inactive are those of the source. Rule for the calls: active = growth percent below 10; inactive = the rest.

For the compound `O=C(Nc1cccc([N+](=O)[O-])c1)c1ccc2ccccc2c1O`, the growth in assay [1] was 79.3%; in assay [2], 45.6%; in [3], 20.5%; in assay [4], 82.2%; in assay [5] it was 37.5%; in assay [6], 71.7%. Also, the growth in assay [7] is 57.1%; in assay [8] it was 55.2%; in assay [9], 14.5%; in [10] it was 49.8%; in assay [11], 66%; in assay [12], 93.9%. Further, the growth in assay [13] was 97.4%; in assay [14], 67.6%; in [15], 49.4%; in assay [16], 51.9%; in assay [17] it was 19.5%; in assay [18], 20.4%. In addition, the growth in assay [19] was 63.3%; in assay [20], 93.2%.
Turning to `COc1ccc(-c2nn(-c3ccc(NC(=O)Nc4cc(C(F)(F)F)cc(C(F)(F)F)c4)cc3)cc2-c2ccncc2)cc1Cl`, the growth in [1] is 30.4%; in assay [2], 17.2%; in assay [3], 11.4%; in assay [4], 8.03% (active); in [5], -26.2% (active); in assay [6], 21.8%. Also, the growth is 4% (active) in assay [7]; 24.6% in [8]; 13.6% in assay [9]; 20.6% in assay [10]; 9.81% (active) in assay [11]; 11.7% in [12]. Further, the growth was 34.4% in assay [13]; 31.5% in [14]; 11.8% in [15]; 3.33% (active) in [16]; 9.61% (active) in [17]; 15.6% in assay [18]. Further, the growth is 15% in assay [19] and 30.1% in [20].
As to `Nc1nc(-c2cc3c(cc2Cl)NC(=O)/C3=C/c2ccccc2)cs1`, the growth was 51.6% in assay [1]; 3.89% (active) in assay [2]; 97.1% in [3]; 37.3% in [4]; 63.3% in assay [5]; 52.1% in assay [6]. Further, the growth in assay [7] was 70%; in [8], 81.5%; in assay [9], 80.1%; in assay [10] it was 60.6%; in assay [11], 35.5%; in [12], 35.8%. Further, the growth in assay [13] was 64.8%; in assay [14], 59.7%; in assay [15], 40.3%; in assay [16], 46.4%; in [17] it was 24.7%; in assay [18], 43%. For the same compound, the growth in [19] is 3.66% (active); in assay [20], 76.1%.
Take `CCCCOc1c(N)cccc1C(=O)OCCN(CC)CC`: the growth in assay [1] is 103%; in [2], 80.4%; in assay [3], 100%; in assay [4] it was 99.3%; in [5], 100%; in [6] it was 95.1%. Further, the growth was 103% in assay [7]; 104% in [8]; 100% in assay [9]; 99.5% in [10]; 109% in [11]; 85.8% in assay [12]. The growth in assay [13] was 102%; in assay [14], 99.9%; in assay [15], 96.5%; in assay [16] it was 86.8%; in assay [17] it was 105%; in assay [18] it was 95.2%. Besides, the growth was 102% in assay [19] and 112% in assay [20].
In the case of `O=c1cc(Cl)[nH]c(=O)[nH]1`, the growth in [1] was 107%; in assay [2], 104%; in assay [3], 112%; in assay [4] it was 111%; in assay [5], 101%; in [6], 101%. The growth in assay [7] is 101%; in assay [8], 105%; in assay [9] it was 89.1%; in assay [10], 97.6%; in assay [11] it was 107%; in [12] it was 83.6%. Also, the growth was 100% in assay [13]; 107% in [14]; 97.5% in assay [15]; 98.4% in assay [16]; 101% in assay [17]; 86.3% in [18]. For the same compound, the growth in assay [19] is 101%; in assay [20], 105%.
With `CCOc1ccc(NC(=O)Nc2cc(C(C)C)ccc2C)cc1`, the growth in assay [1] was 93.2%; in assay [2], 85%; in [3] it was 105%; in assay [4], 16.7%; in assay [5], -31.8% (active); in [6], 69.2%. Also, the growth is 104% in assay [7]; 90% in assay [8]; 66.4% in assay [9]; 93.4% in assay [10]; 83.3% in [11]; 85% in assay [12]. Further, the growth was 19.5% in assay [13]; 79.5% in [14]; 28.9% in assay [15]; 69.3% in assay [16]; 124% in assay [17]; 80% in assay [18]. Besides, the growth in [19] is 71.2%; in assay [20] it was 68%.
